Data from ChEMBL document CHEMBL2218924, “A broad activity screen in support of a chemogenomic map for kinase signalling research and drug discovery” (Biochem J, 2013).

Legend:
[1] = biological target: T1, Rhodopsin kinase GRK7 (Homo sapiens) (UniProt Q8WTQ7); conditions: at 10 µM
T1 sequence (whole entry): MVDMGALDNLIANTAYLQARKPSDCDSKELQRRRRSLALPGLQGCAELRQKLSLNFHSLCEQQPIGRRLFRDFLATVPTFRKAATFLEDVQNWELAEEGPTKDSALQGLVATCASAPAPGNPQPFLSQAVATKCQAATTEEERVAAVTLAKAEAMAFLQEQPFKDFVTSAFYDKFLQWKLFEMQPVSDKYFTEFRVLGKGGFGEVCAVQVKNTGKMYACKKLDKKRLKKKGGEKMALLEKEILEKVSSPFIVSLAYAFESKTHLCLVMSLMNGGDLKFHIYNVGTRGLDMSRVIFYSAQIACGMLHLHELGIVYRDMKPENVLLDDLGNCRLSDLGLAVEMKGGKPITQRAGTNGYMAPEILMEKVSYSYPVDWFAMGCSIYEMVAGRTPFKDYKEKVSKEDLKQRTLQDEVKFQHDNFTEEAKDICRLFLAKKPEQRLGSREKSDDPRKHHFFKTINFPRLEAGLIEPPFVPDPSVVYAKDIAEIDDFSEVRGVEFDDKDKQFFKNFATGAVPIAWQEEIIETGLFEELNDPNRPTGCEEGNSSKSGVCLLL

[2] = biological target: Glycogen synthase kinase-3 alpha (Homo sapiens) (UniProt P49840); conditions: at 1 µM
[3] = biological target: Glycogen synthase kinase-3 alpha (Homo sapiens) (UniProt P49840); conditions: at 10 µM
[4] = biological target: Homeodomain-interacting protein kinase 1 (Homo sapiens) (UniProt Q86Z02); conditions: at 1 µM
[5] = biological target: Homeodomain-interacting protein kinase 1 (Homo sapiens) (UniProt Q86Z02); conditions: at 10 µM
[6] = biological target: Homeodomain-interacting protein kinase 2 (Homo sapiens) (UniProt Q9H2X6); conditions: at 1 µM
[7] = biological target: Homeodomain-interacting protein kinase 2 (Homo sapiens) (UniProt Q9H2X6); conditions: at 10 µM
[8] = biological target: Homeodomain-interacting protein kinase 3 (Homo sapiens) (UniProt Q9H422); conditions: at 1 µM
[9] = biological target: Glycogen synthase kinase-3 beta (Homo sapiens) (UniProt P49841); conditions: at 1 µM
[10] = biological target: Glycogen synthase kinase-3 beta (Homo sapiens) (UniProt P49841); conditions: at 10 µM

Sequence of Homeodomain-interacting protein kinase 1 (Homo sapiens) (Q86Z02 whole entry, looked up): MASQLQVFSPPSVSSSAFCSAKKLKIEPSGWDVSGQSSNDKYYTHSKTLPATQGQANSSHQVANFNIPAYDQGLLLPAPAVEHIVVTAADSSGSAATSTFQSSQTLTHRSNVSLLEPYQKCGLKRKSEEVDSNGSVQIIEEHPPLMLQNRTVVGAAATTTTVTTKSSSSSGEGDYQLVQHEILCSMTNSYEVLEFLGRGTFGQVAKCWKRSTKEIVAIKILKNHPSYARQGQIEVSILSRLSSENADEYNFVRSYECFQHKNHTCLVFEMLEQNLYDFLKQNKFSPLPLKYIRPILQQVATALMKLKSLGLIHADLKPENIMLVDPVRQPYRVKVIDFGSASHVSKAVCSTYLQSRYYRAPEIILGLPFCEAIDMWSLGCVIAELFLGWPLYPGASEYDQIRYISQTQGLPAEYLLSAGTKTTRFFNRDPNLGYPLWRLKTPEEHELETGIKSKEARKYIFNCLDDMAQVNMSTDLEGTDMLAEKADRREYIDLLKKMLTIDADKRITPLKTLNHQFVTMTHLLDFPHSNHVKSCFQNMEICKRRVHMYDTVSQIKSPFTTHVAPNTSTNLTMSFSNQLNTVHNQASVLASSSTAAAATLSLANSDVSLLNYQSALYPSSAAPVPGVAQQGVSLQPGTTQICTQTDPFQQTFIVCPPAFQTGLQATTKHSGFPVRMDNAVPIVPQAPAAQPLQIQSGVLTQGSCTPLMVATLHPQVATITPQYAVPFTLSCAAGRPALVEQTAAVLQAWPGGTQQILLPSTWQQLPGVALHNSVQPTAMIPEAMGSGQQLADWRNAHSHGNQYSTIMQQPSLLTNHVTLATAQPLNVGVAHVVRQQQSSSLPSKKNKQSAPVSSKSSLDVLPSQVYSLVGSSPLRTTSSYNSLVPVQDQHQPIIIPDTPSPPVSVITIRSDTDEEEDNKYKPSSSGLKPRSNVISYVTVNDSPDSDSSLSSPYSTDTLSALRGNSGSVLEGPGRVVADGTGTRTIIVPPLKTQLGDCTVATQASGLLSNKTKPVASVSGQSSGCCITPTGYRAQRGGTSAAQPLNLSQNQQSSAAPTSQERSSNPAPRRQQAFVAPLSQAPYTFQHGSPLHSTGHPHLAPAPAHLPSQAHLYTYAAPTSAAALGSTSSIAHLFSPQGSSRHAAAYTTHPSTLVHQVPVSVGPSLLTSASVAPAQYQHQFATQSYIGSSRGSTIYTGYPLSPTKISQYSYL
Sequence of Homeodomain-interacting protein kinase 3 (Homo sapiens) (Q9H422 whole entry, looked up): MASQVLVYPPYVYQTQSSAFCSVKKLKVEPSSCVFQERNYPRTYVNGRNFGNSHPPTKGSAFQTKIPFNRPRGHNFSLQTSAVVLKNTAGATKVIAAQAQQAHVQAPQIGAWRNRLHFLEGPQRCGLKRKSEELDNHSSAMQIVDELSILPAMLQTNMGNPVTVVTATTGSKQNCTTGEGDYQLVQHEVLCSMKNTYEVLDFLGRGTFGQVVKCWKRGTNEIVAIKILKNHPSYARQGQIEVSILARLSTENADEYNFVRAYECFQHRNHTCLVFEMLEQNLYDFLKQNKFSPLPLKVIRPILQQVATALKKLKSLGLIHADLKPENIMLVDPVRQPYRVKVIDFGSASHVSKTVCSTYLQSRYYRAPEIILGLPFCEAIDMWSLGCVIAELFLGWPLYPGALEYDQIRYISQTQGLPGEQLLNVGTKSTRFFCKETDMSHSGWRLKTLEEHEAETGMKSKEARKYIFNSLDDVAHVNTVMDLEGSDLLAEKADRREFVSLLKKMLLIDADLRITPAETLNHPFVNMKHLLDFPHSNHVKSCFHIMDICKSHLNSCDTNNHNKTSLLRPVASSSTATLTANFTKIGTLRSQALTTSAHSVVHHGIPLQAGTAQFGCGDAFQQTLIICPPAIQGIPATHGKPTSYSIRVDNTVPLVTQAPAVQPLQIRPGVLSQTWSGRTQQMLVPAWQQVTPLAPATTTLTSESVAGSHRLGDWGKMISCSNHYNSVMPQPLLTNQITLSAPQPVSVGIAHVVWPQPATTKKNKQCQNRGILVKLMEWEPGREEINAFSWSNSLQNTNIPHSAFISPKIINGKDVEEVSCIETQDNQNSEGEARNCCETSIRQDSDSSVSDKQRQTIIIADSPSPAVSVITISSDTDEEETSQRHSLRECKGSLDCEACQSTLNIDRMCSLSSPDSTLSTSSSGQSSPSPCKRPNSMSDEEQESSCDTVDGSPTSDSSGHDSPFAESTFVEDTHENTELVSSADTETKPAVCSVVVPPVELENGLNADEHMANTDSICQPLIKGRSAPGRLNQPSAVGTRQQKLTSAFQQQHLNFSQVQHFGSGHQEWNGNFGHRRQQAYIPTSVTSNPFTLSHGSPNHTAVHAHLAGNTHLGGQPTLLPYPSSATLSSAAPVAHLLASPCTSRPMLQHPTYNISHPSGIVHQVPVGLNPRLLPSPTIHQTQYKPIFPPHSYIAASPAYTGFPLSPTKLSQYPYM
Sequence of Glycogen synthase kinase-3 alpha (Homo sapiens) (P49840 2-483 limits assumed): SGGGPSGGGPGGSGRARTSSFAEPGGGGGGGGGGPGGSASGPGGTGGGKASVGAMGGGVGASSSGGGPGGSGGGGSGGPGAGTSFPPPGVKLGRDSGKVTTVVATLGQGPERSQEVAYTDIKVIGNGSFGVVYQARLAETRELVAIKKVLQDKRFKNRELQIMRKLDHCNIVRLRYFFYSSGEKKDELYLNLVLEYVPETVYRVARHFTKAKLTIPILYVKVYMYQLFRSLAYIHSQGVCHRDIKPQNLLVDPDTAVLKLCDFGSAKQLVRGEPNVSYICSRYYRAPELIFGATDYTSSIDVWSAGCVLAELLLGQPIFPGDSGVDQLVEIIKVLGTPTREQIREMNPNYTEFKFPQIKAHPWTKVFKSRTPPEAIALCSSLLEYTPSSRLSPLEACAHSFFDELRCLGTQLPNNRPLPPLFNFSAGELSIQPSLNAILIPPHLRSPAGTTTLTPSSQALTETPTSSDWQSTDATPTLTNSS
Sequence of Homeodomain-interacting protein kinase 2 (Homo sapiens) (Q9H2X6 whole entry, looked up): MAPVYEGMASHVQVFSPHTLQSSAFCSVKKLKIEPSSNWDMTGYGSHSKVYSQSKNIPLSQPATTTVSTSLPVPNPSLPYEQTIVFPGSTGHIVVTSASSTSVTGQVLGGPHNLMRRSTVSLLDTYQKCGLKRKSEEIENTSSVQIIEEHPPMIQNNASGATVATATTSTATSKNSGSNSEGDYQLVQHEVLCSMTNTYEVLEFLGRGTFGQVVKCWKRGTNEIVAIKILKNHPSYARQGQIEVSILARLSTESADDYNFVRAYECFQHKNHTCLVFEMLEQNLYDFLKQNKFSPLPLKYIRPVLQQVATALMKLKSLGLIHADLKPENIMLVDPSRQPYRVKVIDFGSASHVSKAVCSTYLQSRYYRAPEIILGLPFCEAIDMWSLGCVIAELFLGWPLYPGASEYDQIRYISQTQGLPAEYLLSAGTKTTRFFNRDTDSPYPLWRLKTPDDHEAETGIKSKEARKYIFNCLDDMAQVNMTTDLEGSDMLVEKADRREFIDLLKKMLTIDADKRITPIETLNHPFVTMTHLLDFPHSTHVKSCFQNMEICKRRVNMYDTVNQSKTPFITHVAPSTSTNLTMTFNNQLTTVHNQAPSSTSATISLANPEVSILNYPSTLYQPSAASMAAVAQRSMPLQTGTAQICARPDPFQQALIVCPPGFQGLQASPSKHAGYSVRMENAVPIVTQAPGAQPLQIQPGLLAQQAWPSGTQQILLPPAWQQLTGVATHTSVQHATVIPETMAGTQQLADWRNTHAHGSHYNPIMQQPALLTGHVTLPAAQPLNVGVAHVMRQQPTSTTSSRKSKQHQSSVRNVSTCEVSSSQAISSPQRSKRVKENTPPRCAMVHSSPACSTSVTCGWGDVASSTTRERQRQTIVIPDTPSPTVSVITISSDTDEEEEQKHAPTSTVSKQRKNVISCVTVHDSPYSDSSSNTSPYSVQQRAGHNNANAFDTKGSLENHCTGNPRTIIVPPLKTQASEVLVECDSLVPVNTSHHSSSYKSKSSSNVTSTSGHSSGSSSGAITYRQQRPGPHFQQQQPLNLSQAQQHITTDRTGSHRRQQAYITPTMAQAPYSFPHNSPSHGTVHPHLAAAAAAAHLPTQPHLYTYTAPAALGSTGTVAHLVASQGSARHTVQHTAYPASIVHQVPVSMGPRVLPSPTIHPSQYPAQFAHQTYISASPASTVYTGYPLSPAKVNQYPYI
Sequence of Glycogen synthase kinase-3 beta (Homo sapiens) (P49841 whole entry, looked up): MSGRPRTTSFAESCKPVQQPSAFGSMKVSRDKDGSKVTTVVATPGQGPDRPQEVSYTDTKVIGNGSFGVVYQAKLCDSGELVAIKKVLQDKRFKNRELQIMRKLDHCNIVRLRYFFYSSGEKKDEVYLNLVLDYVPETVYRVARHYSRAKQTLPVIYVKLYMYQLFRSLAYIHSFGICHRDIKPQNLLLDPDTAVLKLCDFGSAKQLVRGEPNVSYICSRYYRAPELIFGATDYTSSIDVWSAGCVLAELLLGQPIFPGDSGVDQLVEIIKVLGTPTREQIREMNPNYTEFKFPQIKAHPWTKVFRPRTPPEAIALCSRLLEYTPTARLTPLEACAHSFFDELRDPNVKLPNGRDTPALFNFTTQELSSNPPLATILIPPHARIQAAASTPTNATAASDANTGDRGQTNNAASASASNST

NC(=O)Nc1sc(-c2ccc(F)cc2)cc1C(N)=O
residual activity [1]: 19%
residual activity [2]: 64%
residual activity [3]: 29%
residual activity [4]: 106%
residual activity [5]: 87%
residual activity [6]: 94%
residual activity [7]: 67%
residual activity [8]: 100%

CC(C)c1nn(-c2c(Cl)cccc2Cl)c2nc(Cc3ccc(OCCO)cc3)[nH]c(=O)c12
residual activity [1]: 80%
residual activity [2]: 66%
residual activity [3]: 13%
residual activity [9]: 51%
residual activity [10]: 45%
residual activity [4]: 104%
residual activity [5]: 98%
residual activity [6]: 99%
residual activity [7]: 89%
residual activity [8]: 107%

O=C1NC(=O)C(c2cn(CCCn3ccnc3)c3ccccc23)=C1Nc1ccccc1
residual activity [1]: 22%
residual activity [2]: 14%
residual activity [3]: 1%
residual activity [9]: 14%
residual activity [10]: 3%

Cn1c2ccccc2c2c3c(c4c5ccccc5n(CCC#N)c4c21)CNC3=O
residual activity [1]: 34%
residual activity [2]: 20%
residual activity [3]: 19%
residual activity [9]: 15%
residual activity [10]: 26%
residual activity [6]: 20%
residual activity [7]: 11%

COc1ccc2c(c1)c(C1=C(c3c[nH]c4ccccc34)C(=O)NC1=O)cn2CCCN(C)C
residual activity [1]: 44%
residual activity [2]: 15%
residual activity [3]: -1%
residual activity [9]: 30%
residual activity [10]: 4%
residual activity [5]: 34%
residual activity [6]: 57%
residual activity [7]: 13%
residual activity [8]: 72%

Nc1ncnc2c1c(-c1ccc(Oc3ccccc3)cc1)cn2C1CCCC1
residual activity [1]: 69%
residual activity [2]: 104%
residual activity [3]: 112%
residual activity [9]: 88%
residual activity [4]: 86%
residual activity [5]: 98%
residual activity [6]: 96%
residual activity [7]: 75%
residual activity [8]: 86%

CSc1nc(-c2ccc(F)cc2)c(-c2ccnc(NC(C)c3ccccc3)c2)[nH]1 (stereo not drawn)
residual activity [3]: 96%
residual activity [5]: 97%
residual activity [7]: 86%

O=C1C(Cl)=C(N2C(=O)CCC2=O)C(=O)c2ccccc21
residual activity [1]: 90%
residual activity [9]: 120%
residual activity [10]: 93%
residual activity [5]: 89%
residual activity [6]: 102%
residual activity [7]: 92%
residual activity [8]: 93%

COc1cc2ncnc(Nc3cccc(Cl)c3)c2cc1OC
residual activity [2]: 101%
residual activity [3]: 121%
residual activity [8]: 110%

NC(=O)c1cccc(-c2cc(Nc3ccc(OC(F)(F)F)cc3)ncn2)c1
residual activity [2]: 98%
residual activity [3]: 82%
residual activity [10]: 64%

CC(C)(C)c1nc2c3ccc(F)cc3c3c(=O)[nH]ccc3c2[nH]1
residual activity [5]: 98%
residual activity [6]: 65%
residual activity [7]: 21%
residual activity [8]: 79%

CC(C)N(CCC(=O)c1ccc2ccccc2c1)Cc1ccccc1
residual activity [3]: 135%
residual activity [8]: 86%

Nc1n[nH]c2nc3ccccc3nc12
residual activity [2]: 81%
residual activity [3]: 50%
residual activity [9]: 100%
residual activity [10]: 80%
residual activity [5]: 87%
residual activity [6]: 98%
residual activity [7]: 59%

NCCNc1ncc(C(N)=O)c(Nc2cccc(C(F)(F)F)c2)n1
residual activity [10]: 26%

CCOC(=O)c1c(C)[nH]c(/C=C2\C(=O)Nc3ccccc32)c1C
residual activity [3]: 129%
residual activity [9]: 99%
residual activity [10]: 80%

c1ccc(-c2cnc(Nc3ccc(OCCN4CCCC4)cc3)s2)cc1
residual activity [2]: 109%
residual activity [3]: 133%
residual activity [6]: 67%
residual activity [7]: 19%
residual activity [8]: 78%

COc1ccc(CNC(=O)Nc2ncc([N+](=O)[O-])s2)cc1
residual activity [9]: 28%
residual activity [10]: 14%

Nc1ncnc2[nH]nc(Nc3ccc(F)cc3)c12
residual activity [2]: 98%
residual activity [3]: 90%
residual activity [9]: 100%
residual activity [10]: 93%
residual activity [4]: 108%
residual activity [5]: 96%
residual activity [6]: 100%
residual activity [7]: 92%

N#C/C(=C\c1ccc(O)c(O)c1)C(=O)NCc1ccccc1
residual activity [6]: 101%

CCN1/C(=C/C(C)=O)Sc2ccc(OC)cc21
residual activity [3]: 34%
residual activity [10]: 63%
residual activity [8]: 82%

O=c1cc(N2CCNCC2)oc2c(-c3ccccc3)cccc12
residual activity [1]: 84%
residual activity [9]: 78%
residual activity [10]: 84%
residual activity [4]: 101%
residual activity [5]: 96%
residual activity [6]: 97%
residual activity [7]: 90%
residual activity [8]: 90%

O=C1NC(=O)C(c2cn(CCCO)c3ncccc23)=C1c1cnccn1
residual activity [2]: 6%
residual activity [3]: 3%
residual activity [9]: 34%
residual activity [10]: 10%
residual activity [4]: 93%
residual activity [5]: 93%
residual activity [6]: 56%
residual activity [7]: 52%

COc1ccc(Cl)cc1NC(=O)Nc1cc(C)nc2ccccc12
residual activity [1]: 88%
residual activity [4]: 97%
residual activity [6]: 98%
residual activity [7]: 87%
residual activity [8]: 99%

Nc1nccc(-c2c(-c3ccc(F)cc3)ncn2C2CCNCC2)n1
residual activity [10]: 64%
residual activity [5]: 82%
residual activity [7]: 62%

COc1ccc(COc2ccc(Cc3cnc(N)nc3N)cc2OC)cc1
residual activity [2]: 120%
residual activity [3]: 119%
residual activity [10]: 80%

O=S(=O)(c1cccc2cnccc12)N1CCCNCC1
residual activity [9]: 136%

Fc1ccc(-c2nc3n(c2-c2ccncc2)CCS3)cc1
residual activity [2]: 88%
residual activity [3]: 88%
residual activity [7]: 91%

Cn1sc(=O)n(Cc2ccccc2)c1=O
residual activity [1]: 77%
residual activity [6]: 94%
residual activity [7]: 94%

O=C(Nc1ccc(Cl)cc1)c1ccccc1NCc1ccncc1
residual activity [2]: 118%
residual activity [3]: 130%

N#C/C(=C1/Nc2ccccc2S1)c1ccnc(NCCc2cccnc2)n1
residual activity [2]: 1%
residual activity [3]: -1%
residual activity [9]: 8%
residual activity [10]: 1%
residual activity [6]: 47%
residual activity [7]: 6%
residual activity [8]: 88%

O=C1Cc2c([nH]c3ccc([N+](=O)[O-])cc23)-c2ccccc2N1
residual activity [2]: 1%
residual activity [3]: 2%
residual activity [9]: -1%
residual activity [10]: 3%
residual activity [4]: 109%
residual activity [5]: 100%

COc1ccc(-c2cnc3c(-c4ccsc4)cnn3c2)cc1
residual activity [9]: 87%
residual activity [10]: 88%
residual activity [6]: 93%
residual activity [7]: 95%

COc1cc2nccc(Oc3ccc(NC(=O)Nc4cc(C)on4)c(Cl)c3)c2cc1OC
residual activity [2]: 107%
residual activity [3]: 123%
residual activity [4]: 96%
residual activity [5]: 106%

N#Cc1c(NC(=O)c2cccc3ccccc23)sc2c1CCCC2
residual activity [2]: 84%
residual activity [3]: 80%
residual activity [10]: 100%
residual activity [8]: 99%

NC(=O)c1ccc(-c2nc(-c3ccc4c(c3)OCCO4)c(-c3ccccn3)[nH]2)cc1
residual activity [9]: 117%
residual activity [10]: 98%

CCN(CC)CCNC(=O)c1c(C)[nH]c(/C=C2\C(=O)Nc3ccc(Cl)cc32)c1C
residual activity [1]: 9%
residual activity [4]: 32%
residual activity [5]: 4%
residual activity [6]: 6%
residual activity [7]: 1%
residual activity [8]: 9%

O=c1c(-c2ccc(F)cc2)c(-c2ccncc2)[nH]n1-c1ccc(Cl)cc1
residual activity [3]: 69%
residual activity [9]: 102%
residual activity [10]: 56%
residual activity [7]: 99%

O=C1Cc2c([nH]c3ccc(Br)cc23)-c2ccccc2N1
residual activity [9]: 8%
residual activity [10]: 7%
residual activity [5]: 90%
residual activity [6]: 98%
residual activity [7]: 64%
